Only some compounds are listed: those with a hit (about 3.1% of all), similar ones and a draw of the others.
Rin1 Abl inh: inhibitors of Rin1-Abl protein binding, primary screen, biochemical, TR-FRET; Tyrosine-protein kinase ABL1 (Homo sapiens) + Ras and Rab interactor 1 (Homo sapiens), …; inhibition, % at 7.35 µM; 360,000 compounds, 0.4% hits; AID 588664, 2011; in the data active = inhibition above about 5%, passing the limit was not always enough
PAFAH1B2 inh: PAFAH1B2 enzyme inhibitors, primary screen, biochemical, fluorescence polarization, human; 340,000 compounds, 1.2% hits; Platelet-activating factor acetylhydrolase IB subunit alpha2 (Homo sapiens), P68402; inhibition, % at 3.39 µM; recombinant PAFAH1B2, FP-rhodamine activity probe;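 active = inhibition above the mean of all tested compounds plus 3 SD, cut at about 24% in these data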;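 note: 0% = enzyme with DMSO and 100% = wells lacking PAFAH1B2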
Target sequence (P68402 whole entry, looked up): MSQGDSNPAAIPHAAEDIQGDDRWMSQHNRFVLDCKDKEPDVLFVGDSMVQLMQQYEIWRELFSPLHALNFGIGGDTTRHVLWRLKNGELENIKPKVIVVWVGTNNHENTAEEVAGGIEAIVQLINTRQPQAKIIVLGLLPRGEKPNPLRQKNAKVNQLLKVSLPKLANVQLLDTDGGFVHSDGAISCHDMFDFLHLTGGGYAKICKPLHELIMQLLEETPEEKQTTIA
PAFAH2 FP inh: PAFAH2 enzyme inhibitors, primary screen, biochemical, fluorescence polarization, human | Platelet-activating factor acetylhydrolase 2, cytoplasmic (Homo sapiens), Q99487 | recombinant PAFAH2, FP-rhodamine activity probe | inhibition, % at 3.39 µM | 340,000 compounds, 0.99% hits | AID 492956, 2010;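 active = inhibition above the mean over all tested compounds plus 3 SD, cut at about 30% in these data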;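 note: inhibitors block probe labeling of enzyme so polarization drops; 0% = enzyme with DMSO and 100% = wells lacking PAFAH2 protein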
pPAFAH inh: pPAFAH enzyme inhibitors, primary screen, biochemical, fluorescence polarization, human; 330,000 compounds, 1.5% hits; recombinant pPAFAH, FP-rhodamine probe fluorescence polarization; inhibition, % at 3.39 µM; AID 463082, 2010; Platelet-activating factor acetylhydrolase (Homo sapiens), Q13093;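 active = inhibition above the mean inhibition across the screen plus 3 SD, cut at about 25% in these data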;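 note: inhibitors block binding of the rhodamine activity-based probe so polarization drops; 0% = enzyme with DMSO and 100% = wells lacking pPAFAH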
PAFAH1B3 inh: PAFAH1B3 enzyme inhibitors, primary screen, biochemical, fluorescence polarization, human; Platelet-activating factor acetylhydrolase IB subunit alpha1 (Homo sapiens), Q15102; recombinant PAFAH1B3, FP-rhodamine probe; inhibition, % at 3.39 µM; 340,000 compounds, 0.28% hits;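 active = inhibition above the screen-wide average of all tested compounds plus 3 SD, cut at about 25% in these data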;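 note: 0% = enzyme with DMSO only and 100% = wells lacking PAFAH1B3 protein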
Target sequence (Q15102 whole entry, looked up): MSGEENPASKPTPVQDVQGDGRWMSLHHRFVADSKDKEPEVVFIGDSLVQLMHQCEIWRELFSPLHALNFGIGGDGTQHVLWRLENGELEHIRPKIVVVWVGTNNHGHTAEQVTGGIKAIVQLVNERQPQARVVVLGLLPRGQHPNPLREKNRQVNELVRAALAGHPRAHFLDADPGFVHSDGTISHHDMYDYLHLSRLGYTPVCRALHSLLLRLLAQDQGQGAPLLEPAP
E coli Lon inh: inhibitors of E. coli Lon protease, primary screen, biochemical, fluorescence polarization; P0A9M0; 360,000 compounds, 0.42% hits; inhibition, % at 7.94 µM; purified E. coli Lon protease; in the data active = inhibition above about 13%, passing the limit was not always enough;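 note: 0% = enzyme with probe and DMSO and 100% = no enzyme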
Starred values were filed as active, the others as inactive; . = not tested or not shown; ! = a repeat was not active.

SMILES | Rin1 Abl inh | PAFAH1B2 inh | PAFAH2 FP inh | pPAFAH inh | PAFAH1B3 inh | E coli Lon inh
Cc1[nH]n2c(=O)cc(-c3ccc([N+](=O)[O-])cc3)nc2c1-c1ccccc1 | -3 | 19 | 21 | 33* | 13 | 0
COc1ccc(CNC(=O)COC(=O)/C=C/c2ccc(Cl)cc2)cc1 | -1 | 0 | 5 | 1 | 10 | -5
O=C(COC(=O)c1cccnc1)NC1CCCc2ccccc21 (stereo unspecified) | -1 | 0 | 3 | . | 1 | -1
Cc1ccc(C(=O)CN2C(=O)C(=O)N(Cc3ccccc3)C2=O)cc1 | 1 | 26* | 2 | -1 | 0 | -11
O=S(=O)(NC1C2CC3CC(C2)CC1C3)c1ccccc1 (stereo unspecified) | 1 | 26* | 8 | 2 | 5 | -2
Oc1ccc(N=Nc2ccc3c(c2)OCCO3)c2ncccc12 | 9.2* | 5 | -2 | 28* | 9 | -2
Cc1ccccc1-c1nc2sc(-c3ccccc3)cc2c(=O)o1 | -3 | 0 | 66* | 10 | -3 | -3
O=C(CCN1CCCCO1)N1CCCC(Nc2cccc(F)c2)C1 (stereo unspecified) | 5 | 8 | -2 | 3 | 8 | 5
CC(=O)NC12CC3CC(C1)CC(C(=O)Nc1c(C)n(C)n(-c4ccccc4)c1=O)(C3)C2 | 0 | 10 | -3 | -1 | 8 | -10
CN1CCN(S(=O)(=O)c2ccc(Cl)cc2)CC1 | 3 | 25*! | -1 | -9 | 11 | -1
CC1(OC(=O)c2ccc(Cl)nc2)C(=O)C=C2C=C(c3ccc(C#N)cc3)OC=C2C1=O (stereo unspecified) | . | . | . | 42* | . | .
COc1ccc(C(=O)NCCCCNC(=O)c2ccc(OC)c(OC)c2)cc1OC | 1 | 1 | -2 | -4 | 6 | -11
CCn1c(SCC(=O)NCc2ccccc2)nnc1C(CO)NC(=O)c1ccccc1 (stereo unspecified) | -1 | 0 | 4 | 3 | 6 | -7
COc1ccc(NC(=O)CN(C)C(=O)c2cccc(S(=O)(=O)Nc3ccc(OC)cc3)c2)cc1 | 5 | -1 | 5 | 32* | 1 | 3
Cc1cccc(NC(=O)C2CCN(S(=O)(=O)c3ccc(Cl)cc3)CC2)n1 | 2 | 29* | 3 | 4 | 2 | -4
CCOC(=O)N1CCN(C(=O)c2cccc(S(=O)(=O)Nc3ccccc3Cl)c2)CC1 | -2 | -1 | 4 | 1 | 6 | -8
CCOC(=O)CC(=O)NC(CC(=O)OC)c1ccc(C(C)C)cc1 (stereo unspecified) | -2 | 29* | 6 | 0 | 6 | 7
Cc1c(NC(=O)C23CC4CC(CC(C)(C4)C2)C3)c(=O)n(-c2ccccc2)n1C | 4 | 35* | 50* | 3 | 4 | -7
CC1C/C(=N\NC(=O)c2ccc(NS(=O)(=O)c3ccc(Br)cc3)cc2)CC(C)(C)C1 (stereo unspecified) | -1 | 26* | 14 | 18 | -10 | 2
O=C(Nc1nc(-c2ccco2)c(-c2ccco2)s1)c1cnccn1 | . | . | . | 33* | . | .
O=C(CNC(=O)c1ccc(Br)o1)NNC(=O)c1ccc(Cl)cc1 | 0 | 4 | 7 | 0 | 7 | -3
CCc1ccc2oc(=O)cc(CN(C)Cc3ccccc3)c2c1 | -1 | 38* | -9 | 0 | 3 | -2
Cc1ccc(C(=O)OCC(=O)Nc2cccc(S(=O)(=O)N3CCOCC3)c2)o1 | 0 | 6 | 28 | -1 | 8 | -13
Cc1ccc2nc(SCC(=O)N3CCN(c4ccccc4)CC3)[nH]c2c1 | 2 | 30* | 7 | 3 | 3 | -1

Screens (PubChem)
